Source: PubChem BioAssay (Tox21)
Results filed as inconclusive are left out. A number with no mark means an inactive call. Activity calls are given as the source filed them. The call rests on the fitted dose curve.

The compounds below were run against Thyrotropin receptor (Homo sapiens) (UniProt P16473) (assay: qHTS assay to identify small molecule antagonists of the thyroid stimulating hormone receptor (TSHR) signaling pathway (AID 1259385; further: nearly all actives have a fitted effect of over 20% in size)). Settings: TSHR-HEK293 cAMP HTRF, TSH-stimulated antagonist mode; series mostly up to 92.4 µM; activity change, negative = inhibition: at the top concentration.
From the text: U.S. Tox21 Program National Center for Advancing Translational Sciences [NCATS] NIH Chemical Genomics Center [NCGC] U.S. Environmental Protection Agency [EPA] National Institutes of Environmental Health Sciences [NIEHS] National Toxicology Program [NTP] U.S. Food and Drug Administration [FDA] Tox21 Assay Overview: TSHR is the receptor for thyrotropin (thyroid stimulating hormone or TSH), a member of the glycoprotein hormone family. TSH is released by the anterior pituitary gland and is the main regulator of thyroid gland growth and development. Upon binding circulating thyrotropin, a G-protein signal cascade activates adenylyl cyclase and […] cAMP concentration is increased. cAMP is a key second messenger involved extensively in cellular signal transduction pathways associated with the majority of G-protein coupled receptors (GPCRs). The activation of these GPCRs by neurotransmitters, lipids, nucleotides, peptides and hormones results in the activation or the inhibition of plasma membrane-bound adenylate cyclase through heterotrimeric G-proteins. A cell-based TSHR assay can be used to screen chemical compounds that modulate TSHR either in agonist or antagonist mode.
Tox21 Assay Protocol Summary: TSHR-Hek293 cells were dispensed at 800 cells/4uL/well in 1536-well white plates using a Multidrop dispenser. After the assay plates were incubated at a 37C/5% CO2 incubator for 18 hrs, 23 nL of compounds dissolved in DMSO, positive controls or DMSO only was transferred to the assay plate by a pin tool, followed by 1 ul medium containing Ro20-1724. For the antagonist mode screening, 1 uL of TSH was added on the top of the cell/compound mixtures to achieve a final agonist concentration of 1.5 ng/mL. After 30 min of incubation at room temperature, 2.5 ul/well of cAMP-d2 and 2.5 ul/well of anti-cAMP-cryptate were added respectively into the assay plates using a Flying Reagent Dispenser. The plates were incubated at room temperature for 1 hr. The fluorescence intensity in the plates was measured using an Envision plate reader. Each test compound was measured at 15 concentrations and in triplicates.
On the % scale 0 is the no-effect control and ±100 the full control effect; potency means the concentration at half of the fitted maximal effect.

Thyrotropin receptor (Homo sapiens), sequence (P16473 whole entry, looked up): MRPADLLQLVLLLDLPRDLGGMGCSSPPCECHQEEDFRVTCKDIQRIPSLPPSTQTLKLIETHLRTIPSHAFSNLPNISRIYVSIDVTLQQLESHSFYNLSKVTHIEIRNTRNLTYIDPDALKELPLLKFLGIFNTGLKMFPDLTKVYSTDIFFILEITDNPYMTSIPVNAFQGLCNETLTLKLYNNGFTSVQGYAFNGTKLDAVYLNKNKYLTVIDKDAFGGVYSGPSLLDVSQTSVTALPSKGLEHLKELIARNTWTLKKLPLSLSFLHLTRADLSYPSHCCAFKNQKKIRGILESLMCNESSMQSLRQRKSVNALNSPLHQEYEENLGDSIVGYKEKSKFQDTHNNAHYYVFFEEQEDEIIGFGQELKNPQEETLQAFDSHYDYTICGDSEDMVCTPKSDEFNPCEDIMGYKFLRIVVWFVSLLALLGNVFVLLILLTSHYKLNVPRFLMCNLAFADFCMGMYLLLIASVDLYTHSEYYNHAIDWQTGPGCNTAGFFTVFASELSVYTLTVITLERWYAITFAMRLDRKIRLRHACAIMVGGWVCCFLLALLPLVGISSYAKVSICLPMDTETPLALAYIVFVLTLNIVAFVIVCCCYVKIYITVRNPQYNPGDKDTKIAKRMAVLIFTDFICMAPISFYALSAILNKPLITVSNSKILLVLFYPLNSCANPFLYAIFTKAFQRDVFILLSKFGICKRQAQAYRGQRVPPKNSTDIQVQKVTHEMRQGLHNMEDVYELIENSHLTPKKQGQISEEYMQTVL

Compared with `CCOC(=O)/C=C(C)/C=C/C=C(C)/C=C/c1c(C)cc(OC)c(C)c1C`, `COC(=O)c1cc(Cl)ccc1OC` is higher in “activity change, negative = inhibition” value: -4.4% [at 42.5 µM] for the first, 3.37% [at 42.5 µM] for the second.

Compared with `C/C(=C(/OCCOc1ccc(Cl)cc1)c1ccc(Cl)cc1Cl)n1ccnc1`, `Clc1ccc(C(Cn2ccnc2)OCc2ccc(Sc3ccccc3)cc2)c(Cl)c1` (stereo not given) is higher in “activity change, negative = inhibition” value: -9.24% [at 42.5 µM] for the first, -0.53% [at 42.5 µM] for the second.

Going from `Cc1onc(-c2c(Cl)cccc2Cl)c1C(=O)N[C@@H]1C(=O)N2[C@@H]1SC(C)(C)[C@@H]2C(=O)O` to `C[C@@H]1C[C@H]2[C@@H]3CCC4=CC(=O)C=C[C@]4(C)[C@@]3(Cl)[C@@H](O)C[C@]2(C)[C@@]1(OC(=O)c1ccco1)C(=O)CCl`, the “activity change, negative = inhibition” value falls from 2.93% [at 42.5 µM] to -0.0193% [at 42.5 µM].

First: O=c1c(-c2ccccc2)c1-c1ccccc1
Second: Nc1nc2ccccc2n1Cc1ccc(F)cc1
The “activity change, negative = inhibition” value of the first is higher: 1.37% [at 42.5 µM] for the first, 1.14% [at 42.5 µM] for the second.

Going from `C[C@H]1[C@H]2CC[C@H]3[C@@H]4CC=C5C[C@@H](N(C)C)CC[C@]5(C)[C@H]4CC[C@]23CN1C` to `CC(C)(C)C1CCC(CC2=C(O)c3ccccc3C(=O)C2=O)CC1` (stereo not given), the “activity change, negative = inhibition” value falls from 0.122% [at 42.5 µM] to -0.431% [at 42.5 µM].

Compared with `Cc1ccc(-n2nc(C(C)(C)C)cc2NC(=O)Nc2ccc(OCCN3CCOCC3)c3ccccc23)cc1`, `CS(=O)(=O)CCNCc1ccc(-c2ccc3ncnc(Nc4ccc(OCc5cccc(F)c5)c(Cl)c4)c3c2)o1` is lower in “activity change, negative = inhibition” value: -7.59% [at 42.5 µM] for the first, -13.2% [at 42.5 µM] for the second.

Going from `CCc1oc2ccccc2c1C(=O)c1cc(Br)c(O)c(Br)c1` to `CCN(C(=O)c1cc(C)cc(OC[C@H](C)Nc2ccncc2)c1)C(C)C`, the “activity change, negative = inhibition” value falls from -3.63% [at 42.5 µM] to -6.97% [at 42.5 µM].

First: CCCCCCC[N+](CC)(CC)CCCCc1ccc(Cl)cc1
Second: CCCCCCCCCCCCCCCS(=O)(=O)Oc1ccccc1
The “activity change, negative = inhibition” value of the first is lower: -6.19% [at 42.5 µM] for the first, -0.825% [at 42.5 µM] for the second.

Compared with `CCCCN1CCCC[C@H]1C(=O)Nc1c(C)cccc1C`, `CC(C)OC(=O)c1cc2c(OCC(O)CNC(C)(C)C)cccc2[nH]1` (stereo not given) is higher in “activity change, negative = inhibition” value: -1.98% [at 42.5 µM] for the first, 1.15% [at 42.5 µM] for the second.

Going from `OCCN1CCN(CC/C=C2/c3ccccc3Sc3ccc(C(F)(F)F)cc32)CC1` to `CC(C)(C)CC(C)(C)c1ccc(O)c(Cc2ccc(Cl)cc2Cl)c1`, the “activity change, negative = inhibition” value falls from -4.61% [at 42.5 µM] to -6.6% [at 42.5 µM].

For `CSc1ccc(C(=O)c2[nH]c(=O)[nH]c2C)cc1`, the “activity change, negative = inhibition” value was 2.12% [at 42.5 µM].

Compared with `CC(=O)S[C@@H]1CC2=CC(=O)CC[C@]2(C)[C@H]2CC[C@@]3(C)[C@@H](CC[C@@]34CCC(=O)O4)[C@H]12`, `CCCCN1C(=O)[C@@H]([C@H](O)C2CCCCC2)NC(=O)C12CCN(Cc1ccc(Oc3ccc(C(=O)O)cc3)cc1)CC2` is lower in “activity change, negative = inhibition” value: 4.64% for the first, -1.61% for the second.

Going from `O=C(NO)C1(NS(=O)(=O)c2ccc(Oc3ccc(F)cc3)cc2)CCOCC1` to `Nc1ccc2c3c(cccc13)-c1ccccc1-2`, the “activity change, negative = inhibition” value falls from -0.351% to -8.11%.

First: CCc1cc(Cc2cc(CC)cc(C(C)(C)C)c2O)c(O)c(C(C)(C)C)c1
Second: Oc1cccc2cc3cccc(O)c3c(O)c12
The “activity change, negative = inhibition” value of the first is lower: -4.8% for the first, -3.75% for the second.

Going from `CNC(=O)c1ccccc1` to `COc1cccc(N)c1`, the “activity change, negative = inhibition” value rises from 0.7% to 2.72%.

Compared with `OCCCCCCCCCCCCBr`, `CCCCCCCCOC(=O)c1ccc(O)cc1` is higher in “activity change, negative = inhibition” value: -0.711% for the first, 4.08% for the second.

Going from `CCOC(=O)c1nc(C(Cl)(Cl)Cl)n(-c2ccc(Cl)cc2Cl)n1` to `NC(=O)N1C(=O)C(C(=O)c2cc(Cl)cs2)c2cc(F)c(Cl)cc21` (stereo not given), the “activity change, negative = inhibition” value rises from -10% to -0.946%.

Going from `C1CCCC1` to `CCC(C)(C)C1CCCCC1OC(C)=O` (stereo not given), the “activity change, negative = inhibition” value rises from -2.02% to 3.09%.

Compared with `CCCCCCOC(=O)c1ccc(O)cc1`, `O=[N+]([O-])c1cc(Cl)c(Cl)c(Cl)c1Cl` is lower in “activity change, negative = inhibition” value: -0.881% for the first, -2.69% for the second.

In the case of `CCCCCCCC/C=C\CCCCCCCCOCCO`, the Potency is reported as 89.1 µM (active).
In the case of `O=c1[nH]sc2ccccc12`, the Potency is reported as 68.6 µM (active).
In the case of `CCCCCCCCn1sc(Cl)c(Cl)c1=O`, the Potency is reported as 61.1 µM (active).
